Inconclusive results are not listed. Calls of active or inactive are those of the source. Calls follow the shape of the dose curve; as a rule, active = well fitted curve in the direction sought with a large enough effect; inconclusive = small, poorly fitted or top-dose-only effect, or another doubt; inactive = no such curve, though single readings can be large; an effect the other way counts as inactive or inconclusive.
Assays:
[1] = UWB1.289-WTBRCA1 Cancer Cell Toxicity qHTS against the NCATS CANVASS Library (AID 1347354); conditions: UWB1.289-WTBRCA1 viability, CellTiter-Glo luminescence, 72 h; series mostly up to 38.3 µM
How it was run: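 Cells were seeded at 1000 per well and allowed to settle 4 hours at 37 degrees C before pin transfer of compounds as an 11-point series. Viability was read by CellTiter-Glo luminescence after 72 hours' exposure.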

[2] = HPAF-II 24hr Apoptosis Induction qHTS against the NCATS CANVASS Library (AID 1347356); conditions: HPAF-II caspase-3/7 Caspase-Glo luminescence; series mostly up to 46.1 µM
How it was run: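 HPAF-II cells (500/well) in DMEM + 10% FBS were treated with an 11-point compound series for 24 hours at 37 degrees C. Caspase-3/7 activity was then read by Caspase-Glo DEVD luminescence after 15 min.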

[3] = HEK293 18hr Apoptosis Induction qHTS against the NCATS CANVASS Library (AID 1347357); conditions: HEK293 caspase-3/7 Caspase-Glo luminescence; series mostly up to 46.1 µM
How it was run: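 Luminescent caspase-3/7 signal is measured in HEK293 cells exposed for 18 hours to an 11-point concentration series; doxorubicin serves as the plate control.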

[4] = HPAF-II 12hr Apoptosis Induction qHTS against the NCATS CANVASS Library (AID 1347358); conditions: HPAF-II caspase-3/7 Caspase-Glo luminescence; series mostly up to 46.1 µM
How it was run: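 HPAF-II cells (500/well, DMEM + 10% FBS) were exposed to compounds for 12 hours at 37 degrees C. Caspase-3/7 activity was then read by Caspase-Glo 3/7 luminescence after 15 min at room temperature.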

[5] = HEK293 24hr Apoptosis Induction qHTS against the NCATS CANVASS Library (AID 1347359); conditions: HEK293 caspase-3/7 activation, Caspase-Glo luminescence; series mostly up to 46.1 µM
How it was run: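 HEK293 cells, 500 per well, exposed to an 11-point compound series for 24 hours at 37 degrees C. Caspase 3/7 activity read by Caspase-Glo luminescence (DEVD substrate) after 15 min at room temperature.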

[6] = HPAF-II 18hr Apoptosis Induction qHTS against the NCATS CANVASS Library (AID 1347360); conditions: HPAF-II caspase-3/7 luminescence; series mostly up to 46.1 µM
How it was run: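 Apoptosis was scored as caspase-3/7 activity in HPAF-II pancreatic cancer cells treated 18 hours with an 11-point concentration series.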

[7] = HEK293 12hr Apoptosis Induction qHTS against the NCATS CANVASS Library (AID 1347361); conditions: HEK293 caspase-3/7 Caspase-Glo luminescence; series mostly up to 46.1 µM
How it was run: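 Apoptosis in HEK293 was scored as caspase-3/7 luminescence following 12 h treatment with a compound concentration series in qHTS format.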

[8] = target: Luciferin 4-monooxygenase (Photinus pyralis) (UniProt P08659); assay: Firefly luciferase counterscreen qHTS: Assay Interference Panel against the NCATS CANVASS Library (AID 1347363); conditions: purified firefly luciferase, luminescence inhibition, 5 min; series mostly up to 57.5 µM
How it was run: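 Purified P. pyralis luciferase (0.04 ug/mL, 4x reagent) added to Tris-acetate buffer with 0.013 mM D-luciferin, 0.013 mM ATP and 13.3 mM Mg-acetate; compounds preincubated 15 min, then luminescence read after 5 min, RT.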

[9] = KB-8-5-11 Cancer Cell Toxicity qHTS against the NCATS CANVASS Library (AID 1347364); conditions: KB-8-5-11 MDR cells viability, CellTiter-Glo, 72 h; series mostly up to 46.1 µM; also: nearly all actives have a fitted effect of over 75% in size
How it was run: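 KB-8-5-11 cells (500/well) in DMEM + 10% FBS were exposed to compounds in an 11-point qHTS series for 72 hr at 37C, 5% CO2. Viability was read by CellTiter-Glo luminescence.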

[10] = SDT Cancer Cell Toxicity qHTS against the NCATS CANVASS Library (AID 1347365); conditions: SDT dog glioma viability, ATP luminescence, 72 h; series mostly up to 46.1 µM; also: nearly all actives have a fitted effect of over 60% in size; also: potency is read from the fitted curve at half-maximal effect
How it was run: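 SDT canine glioma cells (500 cells/well) were exposed to compounds in an 11-point series for 72 hr at 37C, 5% CO2; viability was read as ATP content by CellTiterGlo luminescence.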

[11] = KB-3-1 Cancer Cell Toxicity qHTS against the NCATS CANVASS Library (AID 1347366); conditions: KB-3-1 viability, CellTiter-Glo luminescence, 72 h; at 46.1 µM (top of the series); also: nearly all actives have a fitted effect of over 75% in size
How it was run: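 Seed KB-3-1 cells at 500/well in DMEM with 10% FBS, add compounds, incubate 72 hr at 37C and 5% CO2, then add CellTiter-Glo and read luminescence after 10 minutes.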

[12] = qHTS for ATAD5 Agonist screened against the NCATS CANVASS Library (AID 1347367); conditions: HEK293T ATAD5-luciferase reporter, luminescence, 16 h; series mostly up to 46.1 µM;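 also: luciferase reporter driven by ATAD5 which rises upon DNA damage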
How it was run: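 Step one plated reporter cells and let them acclimate 5hr. Step two pinned compounds with MMS as positive and 0.46% DMSO as negative control. After 16hr incubation, fluorescence viability then luminescence were read.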

[13] = G06 Cancer Cell Toxicity qHTS against the NCATS CANVASS Library (AID 1347368); conditions: G06 dog glioma cells, viability ATP luminescence, 72 h; series mostly up to 46.1 µM; also: nearly all actives have a fitted effect of over 60% in size; also: potency is read from the fitted curve at half-maximal effect
How it was run: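 G06 dog glioma cells seeded at 500 cells/well were exposed to compounds (11-point qHTS series) for 72 hr at 37C, 5% CO2; viability read as ATP content by CellTiterGlo luminescence.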

[14] = qHTS for ATAD5 Antagonist screened against the NCATS CANVASS Library (AID 1347370); conditions: HEK293T-ATAD5-luc, 5-FUrd stimulated, luminescence, 16 h; series mostly up to 46.1 µM;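 also: HEK293T cells carrying an ATAD5 luciferase reporter co-treated with 10 µM 5-fluorouridine; nearly all actives have a fitted effect of over 65% in size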
How it was run: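 HEK293T cells with a stably integrated ATAD5-controlled luciferase reporter were exposed to compounds (11-pt) alongside 10 uM 5-fluorouridine as ATAD5 stabilizer for 16hr at 37C. Viability was read by CellTiter-Fluor fluorescence, then ATAD5 by luminescence.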

[15] = J3T Cancer Cell Toxicity qHTS against the NCATS CANVASS Library (AID 1347371); conditions: J3T dog glioma viability, ATP luminescence, 72 h; series mostly up to 46.1 µM
How it was run: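 J3T dog glioma cells (500 cells/well) were exposed to compounds in an 11-point series for 72 hr at 37C, 5% CO2. Cytotoxicity was read as ATP content by CellTiterGlo luminescence.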

[16] = target: Nuclear receptor subfamily 1 group I member 3 (Homo sapiens) (UniProt Q14994); assay: qHTS for Constitutive Androstane Receptor (CAR) Antagonist screened against the NCATS CANVASS Library (AID 1347372); conditions: HepG2-hCAR-CYP2B6 luciferase, CITCO-stimulated antagonist mode; series mostly up to 46.1 µM;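 also: cells stimulated with 50 nM CITCO agonist so inhibition reflects antagonism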
How it was run: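 HepG2 cells stably carrying hCAR and CYP2B6-2.2kb luciferase reporter, 2500 cells/well, compound with 50 nM CITCO agonist for 24hr at 37C. ONE-Glo luminescence measured CAR activity; CellTiter-Fluor read viability.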

[17] = target: Nuclear receptor subfamily 1 group I member 3 (Homo sapiens) (UniProt Q14994); assay: qHTS for Constitutive Androstane Receptor (CAR) Agonist screened against the NCATS CANVASS Library (AID 1347373); conditions: HepG2-hCAR-CYP2B6 luciferase reporter, ONE-Glo luminescence; series mostly up to 46.1 µM;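 also: every well also contained 1.5 µM PK11195 alongside the test compound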
How it was run: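 HepG2 cells stably expressing hCAR and a CYP2B6-2.2kb luciferase reporter were treated for 24hr at 37C with compounds (11-point qHTS) in the presence of 1.5uM PK11195. Reporter activation was read by ONE-Glo luminescence.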

[18] = qHTS for Hypoxia signaling pathway (HIF-1) antagonists against the NCATS CANVASS Library (AID 1347374); conditions: HRE-bla ME-180 cells, HIF-1 beta-lactamase reporter, CoCl2; series mostly up to 38.3 µM;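 also: HRE-bla ME-180 cells stimulated with cobalt chloride to stabilize HIF-1alpha; nearly all actives have a fitted effect of over 60% in size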
How it was run: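 HRE-bla ME-180 cells (2,000/well, 0.5% dialyzed FBS) were pre-incubated 5 h, then given an 11-point compound series plus CoCl2 (60 uM solution as added) for 17 h at 37C. CCF4 β-lactamase read (ex 405, em 460/530 nm) after 2 h at RT.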

[19] = qHTS for Hypoxia signaling pathway (HIF-1) agonists against the NCATS CANVASS Library (AID 1347375); conditions: HRE-bla ME-180 cells, HIF-1 beta-lactamase reporter, 17 h; series mostly up to 38.3 µM
How it was run: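 HRE-bla ME-180 cells (beta-lactamase reporter under hypoxia responsive element) in 0.5% dialyzed FBS medium, 5 h at 37C, then compound 17 h, 11-point qHTS series. CCF4-AM FRET substrate 2 h RT; 460/530 nm emission read.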

[20] = MCF7 Cancer Cell Toxicity qHTS against the NCATS CANVASS Library (AID 1347369); conditions: MCF7 viability, ATP luminescence (CellTiter-Glo), 72 h; also: potency is read from the fitted curve at half-maximal effect
How it was run: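 Cytotoxicity is measured by ATP content: MCF7 cells at 500 per well receive an 11-point compound series and, after 72 hr at 37C, are lysed with CellTiterGlo for luminescence.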

Measured: Potency

Chain of Nuclear receptor subfamily 1 group I member 3 (Homo sapiens) (Q14994 whole entry, looked up): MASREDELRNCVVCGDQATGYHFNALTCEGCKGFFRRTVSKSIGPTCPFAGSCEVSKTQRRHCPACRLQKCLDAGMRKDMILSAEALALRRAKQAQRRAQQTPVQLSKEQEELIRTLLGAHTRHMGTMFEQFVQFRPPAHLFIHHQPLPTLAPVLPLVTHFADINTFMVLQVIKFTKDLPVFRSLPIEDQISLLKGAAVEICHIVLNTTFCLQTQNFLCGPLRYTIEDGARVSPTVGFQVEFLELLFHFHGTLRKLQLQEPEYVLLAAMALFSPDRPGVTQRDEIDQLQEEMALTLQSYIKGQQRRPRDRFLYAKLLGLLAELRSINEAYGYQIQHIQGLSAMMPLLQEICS
Chain of Luciferin 4-monooxygenase (Photinus pyralis) (P08659 whole entry, looked up): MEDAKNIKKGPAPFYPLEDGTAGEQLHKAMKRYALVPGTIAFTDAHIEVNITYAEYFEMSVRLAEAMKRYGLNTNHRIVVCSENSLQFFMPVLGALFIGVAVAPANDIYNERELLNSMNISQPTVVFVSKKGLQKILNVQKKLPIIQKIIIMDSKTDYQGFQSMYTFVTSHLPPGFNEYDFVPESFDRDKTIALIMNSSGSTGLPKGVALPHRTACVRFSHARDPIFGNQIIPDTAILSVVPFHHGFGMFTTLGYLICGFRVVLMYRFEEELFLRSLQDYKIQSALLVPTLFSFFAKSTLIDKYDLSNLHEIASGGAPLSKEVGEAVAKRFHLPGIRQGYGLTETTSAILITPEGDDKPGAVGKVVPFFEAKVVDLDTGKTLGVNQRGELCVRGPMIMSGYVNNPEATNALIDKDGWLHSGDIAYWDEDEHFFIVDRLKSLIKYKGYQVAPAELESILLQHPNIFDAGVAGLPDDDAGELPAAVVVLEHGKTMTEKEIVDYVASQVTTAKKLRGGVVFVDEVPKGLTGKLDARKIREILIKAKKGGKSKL

O=C(O)c1cc(O)c(O)c(O)c1
not listed: [20]
inactive: all other assays above

O=c1cc(-c2ccccc2)oc2c(O)c(O)ccc12
inactive: [2] | [3] | [4] | [5] | [6] | [7] | [15] | [16] | [19]
active: [10] 4.18 µM | [13] 9.35 µM | [20] 13.1 µM
